# High-throughput results (PubChem)
# Only some compounds are listed: those with a hit (about 3.4% of all), similar ones and a draw of the others.
# GPR151 ag – activators of human GPR151, primary screen, cell-based, PathHunter beta-arrestin, luminescence; G-protein coupled receptor 151 (Homo sapiens), Q8TDV0; PathHunter beta-arrestin GPR151 cells; activation, % at 11.2 µM; actives 1% (n = 650,000); AID 1508602, 2020; in the data active means activation above about 4.9%;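 further: 0% = median of compound wells and 100% = cells with positive control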
# FBW7 activator – FBW7 E3 ligase activators, primary screen, biochemical, AlphaScreen, human; F-box/WD repeat-containing protein 7 (Homo sapiens), Q969H0; AlphaScreen FBW7–phospho-cyclin E peptide binding, activator screen; normalized activity (activation), % at 26.1 µM; actives 0.13% (n = 650,000); AID 1259310, 2017; in the data active means normalized activity above about 1.9%;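 further: purified mutant Fbw7 with reduced substrate affinity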
# TEAD-YAP inh – TEAD-YAP interaction inhibition, primary screen, TEAD-YAP interaction inhibitor project, luminescence, HEK-TIYL cells. inhibition, % at 9.12 µM. AID 1259422, 2018. TEAD-Gal4/YAP UAS-luciferase luminescence. actives 1.4% (n = 640,000); in the data active means inhibition above about 32%;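 further: 0% = median of test compound wells and 100% = reference inhibitor wells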
# MITF primary – MITF inhibitors, primary screen, biochemical, AlphaScreen, human; Microphthalmia-associated transcription factor (Homo sapiens), O75030; AlphaScreen MITF homodimerization, bead proximity signal; actives 0.91% (n = 650,000); inhibition, % at 2.6 µM; in the data active means inhibition above about 50%;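 further: 0% = vehicle wells with protein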
# Target sequence (O75030 whole entry, looked up): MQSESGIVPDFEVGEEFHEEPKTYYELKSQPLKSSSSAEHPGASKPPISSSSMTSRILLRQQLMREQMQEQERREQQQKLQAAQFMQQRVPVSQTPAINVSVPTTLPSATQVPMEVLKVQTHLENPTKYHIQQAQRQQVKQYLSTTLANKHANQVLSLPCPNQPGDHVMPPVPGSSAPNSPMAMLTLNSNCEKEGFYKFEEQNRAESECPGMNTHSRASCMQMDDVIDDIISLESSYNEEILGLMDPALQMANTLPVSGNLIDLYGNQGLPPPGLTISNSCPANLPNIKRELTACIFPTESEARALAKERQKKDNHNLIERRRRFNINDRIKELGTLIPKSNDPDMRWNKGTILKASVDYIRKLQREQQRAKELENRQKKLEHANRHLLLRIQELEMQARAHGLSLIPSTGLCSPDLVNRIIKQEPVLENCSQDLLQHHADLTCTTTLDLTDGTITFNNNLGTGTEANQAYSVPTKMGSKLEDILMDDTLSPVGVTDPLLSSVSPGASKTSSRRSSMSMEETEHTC
# GPR151 conf act – GPR151 activators, triplicate retest, confirmation, cell-based, PathHunter beta-arrestin, luminescence; activation, % at 11.2 µM; 6,700 tested, under 10 active; shares compounds with GPR151 ag; AID 1508609, 2020; GPR151 PathHunter beta-arrestin cells, 90 min; % of EA-reagent control over plate median;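 active means mean percent activation across replicates above the confirmation screen cutoff of 4.91%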
# GPR119 ag – GPR119 activators in beta-arrestin cells, counter-screen for GPR151 activator project, cell-based, PathHunter beta-arrestin, luminescence, triplicate | actives 0.3% (n = 6,700) | shares compounds with GPR151 ag | 90 min; 0 = compound-well median, 100 = enzyme-acceptor control | activation, % at 11.2 µM;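 active means mean percent activation in the counterscreen above 29.09%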;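 further: counterscreen on off-target GPR119 to flag nonselective hits from the GPR151 activator screen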
# The depositor's hits bear a star; x = not tested or not shown; ! = repeats disagree.
SMILES,GPR151 ag,FBW7 activator,TEAD-YAP inh,MITF primary,GPR151 conf act,GPR119 ag
O=C(Nc1ccc2c(c1)oc1ccccc12)c1cc(Br)ccc1Cl,0.5,1.3,-44.0,14.1,x,x
Cc1cc2[nH]c(=O)c(=O)[nH]c2cc1S(=O)(=O)N(C)Cc1ccccc1,0.4,-0.3,0.9,4.8,x,x
Cc1ccc(N2CCOCC2)cc1,0.6,-0.1,3.6,11.0,x,x
Cc1cc(-n2c(SCc3ccccc3)nc3ccsc3c2=O)ccc1Cl,5.6*,0.0,-7.4,0.5,1.4,7.9
COc1ccc(/C=N/NC(=O)c2cccc(Br)c2)cc1,-0.3,-0.1,-66.0,2.8,x,x
C=CCn1c(=O)c2c(nc3n(-c4cccc(Cl)c4)c(C)c(C)n23)n(C)c1=O,6.3*,0.0,-4.6,-0.7,-1.2,-2.6
CCn1c(COc2ncnc3ccccc23)nc2cc(S(=O)(=O)N(C)C)ccc21,5.2*,0.1,-4.4,1.7,-0.6,-0.5
COc1ccc(S(=O)(=O)Nc2cccc(N(C)S(C)(=O)=O)c2)cc1OC,7.8*,0.0,0.9,-2.7,0.0,0.9
CC(C(O)c1ccccc1)N(C)C(=O)c1ccccc1 (stereo not given),1.4,0.0,-4.7,-11.5,x,x
O=C(CSc1n[nH]c(=O)n1C1CC1)NCc1ccc2c(c1)OCO2,6.3*,-0.2,17.5,-12.4,-0.5,0.0
COCCNC(=O)c1nn(C)c2c1CSc1ccccc1-2,6.7*,-0.1,-30.5,1.7,-0.9,-9.4
Cn1nccc1Nc1nc(C(=O)NCc2cccc(C(F)(F)F)c2)cs1,8.7*,0.1,-8.6,19.9,-0.2,-1.5
Cn1c(SCC(=O)Nc2ccc3nc(SCC(=O)c4ccc(Cl)cc4)sc3c2)nnc1-c1ccc(N)cc1,5.5*,29.3*,20.2,-40.3,-0.7,-6.6
Cc1ccc2nc(-c3ccccn3)cc(C(=O)Nc3ccc([N+](=O)[O-])cn3)c2c1,14.7*,-0.2,3.1,-1.8,-0.1,2.7
O=C(NC1CCCc2ccccc21)C1CCCN(C(=O)N2CCOc3ccccc32)C1 (stereo not given),1.3,0.6,0.4,6.8,x,x
Cc1ccccc1C(=O)Nc1nn2c(COc3ccccc3)nnc2s1,1.7,0.0,0.3,-7.3,x,x
O=C(CN1C(=O)[C@H]2CCCN2C(=O)c2ccccc21)Nc1cccc2ccccc12,6.8*,-0.2,-1.6,-12.1,0.5,0.7
COc1ccc(C)cc1-n1cnc2cc(C(=O)O)ccc21,7.7*,0.1,-3.7,3.8,-0.6,2.7
COc1ccc(NC(=S)NC(=O)c2ccc3c(c2)OCO3)c([N+](=O)[O-])c1,7.0*,-0.1,1.5,3.5,-1.0,-11.2
CC(C)N(CCNC(=O)c1cccc(Nc2cccc(N(C)C)c2)n1)C(C)C,-1.5,0.1,-5.3,18.0,x,x
COc1ccc(CCNC(=O)c2ccc3c(c2)ncn3-c2ccc(C)cc2C)cc1OC,0.1,0.0,14.7,10.5,x,x
N#CCCN(CCC#N)C(=O)Cc1ccc(Br)cc1,2.5,1.0,6.5,11.7,x,x
CCN(C(=O)c1ccc([N+](=O)[O-])cc1Cl)c1ccccc1C,8.6*,0.1,-2.4,8.2,-0.7,-8.7
COc1ccc(OC)c(C2=C/C(=C/c3cccc(OC)c3OC)C(=O)O2)c1,5.1*,0.0,-6.3,-5.2,0.0,4.1
O=S(=O)(Nc1ccc(OCc2ccccc2)cc1)c1ccc(Br)cc1,0.7,0.1,-3.0,-0.4,x,x
SMILES,GPR151 ag,FBW7 activator,TEAD-YAP inh,MITF primary,GPR151 conf act,GPR119 ag
CCc1cccc(CC)c1NC(=O)C1CC(=O)N(c2ccccc2OC)C1 (stereo not given),8.6*,-0.1,-3.9,-1.2,0.4,11.5
CC1C2CCCN2CCN1Cc1cccc([N+](=O)[O-])c1 (stereo not given),9.7*,0.6,-7.7,4.9,-0.9,-9.4
CCCCCCCCCCCCC/C=C/[C@@H](O)[C@H](COP(=O)(O)O)NC(=O)CCCCCCC,5.2*,x,x,-6.8,0.4,-10.7
CC(C)c1ccc(NC(=O)CSc2nc3ccccc3n2S(=O)(=O)c2cccs2)cc1,-0.1,0.6,-6.6,8.4,x,x
N/C(=N\OC(=O)c1ccncc1)c1cccnc1,5.8*,0.7,-19.9,12.0,-0.3,0.3
CN(C)NC(=O)Nc1cccc(Cl)c1,-0.1,0.1,-0.3,-11.2,x,x
Cc1ccc(NC(=O)COc2ccc(N3CC(C(N)=O)CC3=O)cc2)cc1 (stereo not given),6.4*,0.3,7.1,7.4,0.5,6.5
COc1ccc(-n2c3c(cc(C(=O)Nc4ccc(Cl)cn4)c2=O)C(=O)CC(C)(C)C3)cc1,0.3,-0.1,-18.4,-4.0,x,x
O=S(=O)(c1ccccc1)N(CC(O)CN1CCCCC1)c1cccc2ccccc12 (stereo not given),0.0,-0.1,-17.5,-0.8,x,x
COc1ccc(C2CC(c3ccc(C)cc3)=NN2C(=O)CCCC(=O)O)c(OC)c1 (stereo not given),-0.2,0.3,3.3,3.0,x,x
Nc1ncc(-c2ccccc2)nc1N1CCC(C(=O)O)CC1,0.4,0.2,-21.7,-6.6,x,x
CCOc1ccc(NC(=O)COc2ccc(C3C(C#N)=C(N)Oc4n[nH]c(C)c43)cc2)cc1 (stereo not given),0.3,-0.2,-6.5,-2.0,x,x
O=C(Oc1ccc(I)cc1)c1ccc([N+](=O)[O-])cc1,6.1*,0.1,0.9,9.2,-0.9,-4.9
CCCOC(=O)C1=C(C)NC2=C(C(=O)CC(c3ccc(OC)c(OC)c3)C2)C1c1ccc(Cl)cc1Cl (stereo not given),-0.7,0.2,4.2,12.2,x,x
CC(=O)c1ccc2ccccc2c1OC(=O)c1cccs1,0.1,0.2,-22.1,-11.7,x,x
CC(C)NC(=O)CCn1c(=O)oc2ccccc21,8.1*,-0.1,-7.9,-0.6,-0.5,-5.9
CCOc1ccc(-c2nc(Nc3ccc(C(=O)OC)cc3)sc2CC(=O)O)cc1,0.9,-0.1,-10.1,2.6,x,x
Cn1cc(S(=O)(=O)Nc2ccccc2C(N)=O)c(=O)n(C)c1=O,-0.1,0.1,-1.9,15.0,x,x
NC(=O)c1ccc(Nc2nccc(-c3ccc(Cl)cc3)n2)cc1,5.6*,0.0,23.2,8.0,0.2,14.8
Cn1c(=O)c2c(nc(SCc3ccccc3F)n2C)n(C)c1=O,4.9*,0.0,7.3,0.5,0.8,12.5
CCCOc1ccc(N2CCN(C(=O)c3ccc(OCC)cc3)CC2)nn1,0.0,0.4,7.1,2.3,x,x
COC(=O)C(C)n1c(=O)c2c(nc3n(-c4ccc(C)c(C)c4)c(C)c(C)n23)n(C)c1=O (stereo not given),5.3*,-0.1,-1.1,4.5,0.1,3.7
CCc1ccc(NC(=O)CSc2nc3ncccc3[nH]2)cc1,6.5*,0.1,-10.1,0.1,0.6,4.9
CC(=O)N1CCSc2cc(S(=O)(=O)Nc3ccc(Cl)cc3)ccc21,5.0*,-0.1,3.8,1.5,0.2,2.2
